In PubChem BioAssay AID624464 (National Center for Advancing Translational Sciences (NCATS), 2012):
About 810 (0.23%) of roughly 360,000 compounds were called active. The list comes from a sample in which actives are over-represented; it also holds similar structures and randomly drawn compounds. Values without a mark were called inactive. Cut-off read from the data, not from the text of the source: active = potentiation above about 50%; inconclusive = mostly about 30% to 49%; inactive = weaker than that.

What follows are compounds tested against D(2) dopamine receptor (Homo sapiens) (UniProt P14416) (assay: Beta-Arrestin HTS for Positive Allosteric Modulators of the Human D2 Dopamine Receptor: Potentiators). Settings: DiscoveRx D2 beta-arrestin cells, luminescence, 90 min; stronger effect = higher value; 100% = 57 uM dopamine signal.
D(2) dopamine receptor (Homo sapiens), sequence (P14416 whole entry, looked up, the tested form may be a part): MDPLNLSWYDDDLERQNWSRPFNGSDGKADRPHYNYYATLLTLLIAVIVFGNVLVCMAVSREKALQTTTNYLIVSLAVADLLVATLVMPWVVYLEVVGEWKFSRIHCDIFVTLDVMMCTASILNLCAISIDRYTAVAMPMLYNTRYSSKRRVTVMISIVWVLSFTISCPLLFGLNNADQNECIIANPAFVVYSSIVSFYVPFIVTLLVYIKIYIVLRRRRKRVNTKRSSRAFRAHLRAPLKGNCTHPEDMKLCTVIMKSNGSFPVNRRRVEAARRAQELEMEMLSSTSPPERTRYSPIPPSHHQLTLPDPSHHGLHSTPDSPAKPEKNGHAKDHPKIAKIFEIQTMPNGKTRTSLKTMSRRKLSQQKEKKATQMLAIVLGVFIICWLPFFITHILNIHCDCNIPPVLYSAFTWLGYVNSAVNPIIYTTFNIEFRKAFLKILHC
Outline: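 D2 cells co-treated with compound plus 50 nM dopamine (EC20) for 90 min at 37 deg C to detect potentiation. Beta-arrestin recruitment was read as enzyme-fragment luminescence after 1 h at ambient temperature. Full response was set by 57 uM dopamine.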

Compound	potentiation
CCCCC(=O)N1CC2(C)CN(C(=O)CCCC)CC(C)(C1)C2=O	12.6%
CCOC(=O)CN(C(=O)COc1nc(C)cc(C)c1C#N)c1ccc(Cl)cc1	-3.59%
CC(=O)NC(C)(C)C1CC=C(C)/C(=N\O)C1 (stereo not drawn)	-2.42%
COc1cc([N+](=O)[O-])cc([N+](=O)[O-])c1NC(=O)N1CCOCC1	-13.5%
Cc1ccc(S(=O)(=O)n2cccc2CO)cc1	-0.194%
CC1C=CCC2C(=O)N(c3cccc(C(=O)N4CCCCCC4)c3)C(=O)C12 (stereo not drawn)	-12.1%
CC(C)(C)N(Cc1ccccc1)C(=O)COC(=O)CCc1c[nH]c2ccccc12	10.1%
COc1cccc(CNC(=O)Cn2c(=O)oc3cc(S(=O)(=O)N4CCCCC4)ccc32)c1	-3.62%
O=C(CCSc1ccccc1)NCCSc1ccccn1	-0.984%
Oc1ccc(-c2onc3ccc(Cl)cc23)cc1	50.4% (active)
N#Cc1cccc(CSc2nnc(CCCO)n2-c2ccccc2)c1	-7.69%
O=C(c1cccnc1)N(c1cc2sc(=O)oc2c2ccccc12)S(=O)(=O)c1ccccc1	61.6% (active)
O=C1NC(=O)C(c2ccc(Cl)cc2)N1 (stereo not drawn)	-7.09%
Nc1ccc(-n2nncc2-c2ccco2)cc1	-3.62%
CC1=C(C(=O)N(C(C)C)C(C)C)CC(CC(=O)NCCCCc2ccccc2)C(=O)N1CCC1=CCCCC1 (stereo not drawn)	-4.46%
C[C@H]1CN([C@@H](C)CO)C(=O)c2cc(-c3cccc(F)c3)cnc2O[C@@H]1CN(C)S(C)(=O)=O	7.41%
O=C1Nc2ccc(Br)cc2/C1=N/N=C/C1=C(N2CCOCC2)C(=C\c2ccccc2)/CC1	-26.8%
COc1ccc(CN(C(=O)CSc2nnc(-c3ccc(OC)c(OC)c3)o2)c2ccc(F)cc2)cc1	-14.5%
O=C(c1cccnc1)N(Cc1ccccc1)C(=O)c1cccnc1	-3.67%
COc1ccccc1CNC(=O)c1cc(-c2cc(Cl)ccc2C)n[nH]1	-2.11%
COC(=O)CSc1ccc2nnc(CCNS(=O)(=O)c3ccc(C)cc3)n2n1	71.3% (active)
Cc1cc(N2CCCC2=O)cc(C)c1S(N)(=O)=O	-18.2%
Cc1cccnc1NC(=O)CSc1nnc(COc2ccc(C(C)C)cc2)n1C	-13.7%
